Data on 39 compounds can be found in PubChem BioAssay (NCATS).

Inconclusive results are not listed. Where a call stands in place of a potency, no number is given. The source made the active and inactive calls. The call rests on the fitted dose curve; in most records, active means well fitted cell-killing curve with a large enough effect; inconclusive means small, poorly fitted or top-dose-only effect; inactive means flat fitted curve, though single readings scatter.
Potency means the concentration at half of the fitted maximal effect.

The first assay is described as follows: qHTS of pediatric cancer cell lines to identify multiple opportunities for drug repurposing: Primary screen for BT-12 cells (AID 1347101). Further: nearly all actives have a fitted effect of over 25% in size. Conditions: BT-12 viability, CellTiter-Glo luminescence, 48 h; series mostly up to 57.3 µM. The gist of the method:
(§1)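 Cells (500-1,000/well) rested 5 h, then received compounds for 48 h; metabolically active cells were measured by CellTiter-Glo luminescence. Final concentrations spanned up to 46 µM (MIPE, 11-point) or 0.59 nM-46 µM (NPC, 8-point) in primary screens, 11-point in follow-ups.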
A general note: qHTS replaces the single test concentration by a dilution series.
Regarding `COc1c(N2C[C@@H]3CCCN[C@@H]3C2)c(F)cc2c(=O)c(C(=O)O)cn(C3CC3)c12`, the Potency result is “inactive”.
On to `CCO[C@H](Cc1ccc(OCCc2ccc(OS(C)(=O)=O)cc2)cc1)C(=O)O`, for which the Potency result was “inactive”.
For `CC(C)(C)NCC(O)COc1ccccc1OCC1CCCO1` (configuration not stated), the Potency entry is “inactive”.
Take `O=C1[C@@H]2[C@H]3CC[C@H](C3)[C@@H]2C(=O)N1CCCCN1CCN(c2ncccn2)CC1`: the Potency result is “inactive”.
As to `O=C1CC2(CCCC2)CC(=O)N1CCNCC1COc2ccccc2O1` (configuration not stated), the Potency entry was “inactive”.
Still for that read-out and setting: for `CO/N=C(\C(=O)O)c1csc(NC(=O)CCl)n1` the value was “inactive”; for `Cc1ccc(C(=O)Oc2ccc(C(O)CNC(C)(C)C)cc2OC(=O)c2ccc(C)cc2)cc1` (configuration not stated), 6.17 µM (active).
Same read-out and setting: the result for `O=C(O)c1ccccc1Nc1cc(Cl)ccc1C(=O)O` reads “inactive”.
On to `CC(=O)OCC(=O)Nc1cc(C#N)cc(NC(=O)COC(C)=O)c1Cl`, for which the Potency result is “inactive”.
For `O=C(O)c1ccc(OCCN2CCCCC2)cc1`, the Potency entry is “inactive”.
On the same count and under the same terms, the result for `C[C@]12CCC(=O)C=C1CC[C@@H]1[C@@H]2[C@@H](O)C[C@@]2(C)[C@H]1CC[C@]2(O)C(=O)COC(=O)CCC(=O)O` reads “inactive”; that for `O=C(O)C(=O)Nc1cccc(-c2nn[nH]n2)c1`, “inactive”.
Still for that read-out and setting: for `Cc1ccccc1N1CCN(CCc2nnc3n2CCCC3)CC1` the value was “inactive”; for `OCCc1ccccc1`, “inactive”.
The same measure, in the same setting: for `CN1C(=O)c2ccccc2C1=O` the value was “inactive”.
Regarding `CCCCOCCOC(=O)c1cccnc1`, the Potency result was “inactive”.
With `Nc1ccc(C(=O)N2CC3CC(CN(Cc4ccccc4)C3)C2)cc1`, the Potency result was “inactive”.
`Cc1[nH]cnc1-c1ccc(Cl)cc1`: the Potency result is “inactive”.
As for `COc1cc(C(=O)OC(COCCC(C)C)CN2CCOCC2)cc(OC)c1OC` (configuration not stated), the Potency result was “inactive”.
Still for that read-out and setting: for `C[C@H]1C[C@@H]2[C@H]([C@@H](O)C[C@@]3(C)[C@H]2CC[C@]3(O)C(=O)CO)[C@@]2(C)C=CC(=O)C=C12` the value was “inactive”; for `COC(=O)c1cc(Cl)ccc1OC`, “inactive”.
`Cc1ccc2ccc(Cl)cc2n1`: the Potency result was “inactive”.
`CCCCCCCCCCCCCCCCCCN(C)C`: the Potency entry is “inactive”.
For `Oc1cccc2[nH]ccc12`, the Potency result is “inactive”.
In the case of `CN(C)CCN1CCN(c2cccc(Cl)c2)C1=O`, the Potency entry was “inactive”.
For the compound `Cc1ccc(C(C)OC(=O)C2(C)CCC(C(=O)O)C2(C)C)cc1` (configuration not stated), the Potency result is “inactive”.
For `N#CC1(c2ccc(F)cc2)CCC(=O)CC1`, the Potency result was “inactive”.
In the case of `CCCCCCCCCCCCCCCC[n+]1ccccc1`, the Potency was 6.92 µM (active).
Consider `O=C(O)CNC(=O)CNC(=O)CNC(=O)CSC(=O)c1ccccc1`, for which the Potency result was “inactive”.
Consider `COc1cc(OC)nc(O[C@H](C(=O)O)C(OC)(c2ccccc2)c2ccccc2)n1`, for which the Potency entry is “inactive”.
Take `NC(=O)COCCN1CCN(C(c2ccccc2)c2ccc(Cl)cc2)CC1` (configuration not stated): the Potency result is “inactive”.
As for `C1=CC2C3C=CC(C3)C2C1` (configuration not stated), the Potency result was “inactive”.
Turning to `OC1(c2ccccc2)CCNCC1`, the Potency result is “inactive”.

The nature of a further assay: qHTS of pediatric cancer cell lines to identify multiple opportunities for drug repurposing: Primary screen for Rh18 cells (AID 1347102). Further: nearly all actives have a fitted effect of over 65% in size. Conditions: Rh18 rhabdomyosarcoma viability, CellTiter-Glo luminescence, 48 h; series mostly up to 46 µM. The method in brief: as §1
For `COc1c(N2C[C@@H]3CCCN[C@@H]3C2)c(F)cc2c(=O)c(C(=O)O)cn(C3CC3)c12`, the Potency result was “inactive”.
Still for that read-out and setting: for `CCO[C@H](Cc1ccc(OCCc2ccc(OS(C)(=O)=O)cc2)cc1)C(=O)O` the value was “inactive”; for `CC(C)(C)NCC(O)COc1ccccc1OCC1CCCO1` (configuration not stated), “inactive”; for `Cc1cc(O)c2c(O)c3c(O)cccc3cc2c1`, “inactive”.
As to `CCC(C(=O)OCCN1CCOC(c2ccccc2)C1C)c1ccccc1` (configuration not stated), the Potency result was “inactive”.
On the same count and under the same terms, for `O=C1[C@@H]2[C@H]3CC[C@H](C3)[C@@H]2C(=O)N1CCCCN1CCN(c2ncccn2)CC1` the value was “inactive”; for `O=C1CC2(CCCC2)CC(=O)N1CCNCC1COc2ccccc2O1` (configuration not stated), “inactive”; for `COC(=O)c1cc(S(N)(=O)=O)ccc1OC`, “inactive”.
Still for that read-out and setting: the result for `CO/N=C(\C(=O)O)c1csc(NC(=O)CCl)n1` reads “inactive”; that for `Cc1ccc(C(=O)Oc2ccc(C(O)CNC(C)(C)C)cc2OC(=O)c2ccc(C)cc2)cc1` (configuration not stated), “inactive”; that for `O=C(O)c1ccccc1Nc1cc(Cl)ccc1C(=O)O`, “inactive”.
Take `CC(=O)OCC(=O)Nc1cc(C#N)cc(NC(=O)COC(C)=O)c1Cl`: the Potency result is “inactive”.
Take `O=C(O)c1ccc(OCCN2CCCCC2)cc1`: the Potency result is “inactive”.
Still for that read-out and setting: for `CN(C)C(=O)CNC(=O)Cc1ccccc1` the value was “inactive”; for `C[C@]12CCC(=O)C=C1CC[C@@H]1[C@@H]2[C@@H](O)C[C@@]2(C)[C@H]1CC[C@]2(O)C(=O)COC(=O)CCC(=O)O`, “inactive”; for `C=C(C)C(=O)OCC(O)CO` (configuration not stated), “inactive”.
Turning to `O=C(O)C(=O)Nc1cccc(-c2nn[nH]n2)c1`, the Potency entry is “inactive”.
Consider `Cc1ccccc1N1CCN(CCc2nnc3n2CCCC3)CC1`, for which the Potency entry was “inactive”.
Still for that read-out and setting: for `OCCc1ccccc1` the value was “inactive”; for `CN1C(=O)c2ccccc2C1=O`, “inactive”.
In the case of `CCCCOCCOC(=O)c1cccnc1`, the Potency result is “inactive”.
Same read-out and setting: the result for `Nc1ccc(C(=O)N2CC3CC(CN(Cc4ccccc4)C3)C2)cc1` reads “inactive”.
Consider `Cc1[nH]cnc1-c1ccc(Cl)cc1`, for which the Potency result was “inactive”.
As for `COc1cc(C(=O)OC(COCCC(C)C)CN2CCOCC2)cc(OC)c1OC` (configuration not stated), the Potency entry is “inactive”.
Take `C[C@H]1C[C@@H]2[C@H]([C@@H](O)C[C@@]3(C)[C@H]2CC[C@]3(O)C(=O)CO)[C@@]2(C)C=CC(=O)C=C12`: the Potency entry is “inactive”.
For `CC(Oc1c(Cl)cccc1Cl)C1=NCCN1` (configuration not stated), the Potency entry was “inactive”.
Take `COC(=O)c1cc(Cl)ccc1OC`: the Potency entry was “inactive”.
For `Cc1ccc2ccc(Cl)cc2n1`, the Potency entry was “inactive”.
For `CCCCCCCCCCCCCCCCCCN(C)C`, the Potency result was “inactive”.
Turning to `Oc1cccc2[nH]ccc12`, the Potency result is “inactive”.
On the same count and under the same terms, the result for `CN(C)CCN1CCN(c2cccc(Cl)c2)C1=O` reads “inactive”.
`Cc1ccc(C(C)OC(=O)C2(C)CCC(C(=O)O)C2(C)C)cc1` (configuration not stated): the Potency entry is “inactive”.
As to `N#CC1(c2ccc(F)cc2)CCC(=O)CC1`, the Potency result was “inactive”.
Consider `CCCCCCCCCCCCCCCC[n+]1ccccc1`, for which the Potency is 7.5 µM (active).
On the same count and under the same terms, for `O=C(O)CNC(=O)CNC(=O)CNC(=O)CSC(=O)c1ccccc1` the value was “inactive”.
Same read-out and setting: the result for `COc1cc(OC)nc(O[C@H](C(=O)O)C(OC)(c2ccccc2)c2ccccc2)n1` reads “inactive”.
Same read-out and setting: the result for `NC(=O)COCCN1CCN(C(c2ccccc2)c2ccc(Cl)cc2)CC1` (configuration not stated) reads “inactive”; that for `C1=CC2C3C=CC(C3)C2C1` (configuration not stated), “inactive”.
For `OC1(c2ccccc2)CCNCC1`, the Potency result is “inactive”.
